The list is not random: actives were taken first. Their share in the collection is about 3.1%.
MBD2 inh – MBD2-methylated oligo binding inhibition. Q9UBB5. 370,000 compounds, 0.31% hits. AID 686964. TR-FRET, MBD2 binding to methylated oligonucleotide. inhibition, % at 4.4 µM; in the data active = inhibition above about 13%
LEDGF integ inh – blocks HIV-1 LEDGF/p75-dependent DNA integration; TR-FRET IN-LEDGF/p75 DNA integration, Eu/Cy5; inhibition, % at 3.7 µM; 370,000 compounds, 0.64% hits;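 active = inhibition above the screen-wide mean plus 3 SD, cut at about 13% in these data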;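 also: signal is the Cy5 over europium emission ratio at 671 and 618 nm; 0% = plate median of compound wells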
UHRF1 binding – human UHRF1 methylated DNA binding inhibitors. Q96T88. UHRF1 binding to methylated oligo, TR-FRET. inhibition, % at 4.4 µM. 370,000 compounds, 0.75% hits. AID 687016; in the data active = inhibition above about 21%;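 also: UHRF1 SRA domain binding a hemimethylated CpG hairpin DNA probe; 0% = median of test compound wells and 100% = reference inhibitor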
Neddylation inh – cullin neddylation inhibition | P61081+Q13564 | TR-FRET cullin neddylation, biochemical | calls only at 25 µM | 360,000 compounds, 0.58% hits; in the data active = inhibition above about 36%
Rin1-Abl PPI inh – inhibitors of human Rin1-Abl protein interaction | 360,000 compounds, 0.4% hits | inhibition, % at 7.35 µM | TR-FRET Rin1/Abl binding, biochemical | AID 588664; in the data active = inhibition above about 5%, passing the limit was not always enough
proKLK7 act – activators of human kallikrein-7 zymogen; P49862; purified proKLK7, EDANS-DABCYL substrate fluorescence; 100% is mature enzyme control, 0% vehicle; activation, % at 7 µM; 370,000 compounds, 0.9% hits;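 active = activation above the mean of all tested compounds plus 3 SD, computed per campaign excluding outliers beyond control limits, cut at about 13% in these data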
KLK7 act conf – proKLK7 activation, confirmation. 3,200 compounds, 68% hits. AID 686949. shares compounds with proKLK7 act. activation, % at 7 µM. purified proKLK7, EDANS-DABCYL substrate fluorescence; scaled: vehicle 0, mature enzyme 100;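 active = activation, as change over the incubation, above the mean of all tested compounds plus 3 SD, cut at about 13% in these data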
EDANS-DABCYL int – optically interferes with EDANS-DABCYL signal, flagging KLK7 hits; AID 686952; shares compounds with proKLK7 act; activation, % at 7 µM; 3,200 compounds, 80% hits; EDANS-DABCYL substrate fluorescence interference, no enzyme, 4 h; solvent 0%, active enzyme control 100%;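 active = activation above the all-compound mean plus 3 SD, ignoring values outside control-based bounds, cut at about 4.8% in these data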;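 also: value is the 4 h activation minus the activation read at time zero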
EDANS interf – optically interferes with EDANS-DABCYL fluorescence, kallikrein-7 activator counter-screen; shares compounds with proKLK7 act; EDANS-DABCYL peptide fluorescence interference, no enzyme; EC50, µM; 250 compounds, 20% hits; AID 720493;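 active = compounds that raise the fluorescence signal in this interference counterscreen, with EC50 at or below 10 µM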;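 also: intact quenched peptide substrate alone read at 355 nm excitation and 520 nm emission; signal is fluorescence gain from T0 to T4 after four hours at room temperature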
Numbers without * were called inactive.

O=C(Nc1ccc2c(c1)OCCO2)C(c1ccnc2ccccc12)N1CCN(C/C=C/c2ccccc2)CC1 (configuration not stated) was read as MBD2 inh 10.9, LEDGF integ inh 3.3, UHRF1 binding 17.8, Neddylation inh inactive, Rin1-Abl PPI inh 1.0 and proKLK7 act 0.4.
`CS(=O)(=O)c1ccc(-c2sc3cc4c(cc3c2C(=O)NN2CCOCC2)OCO4)cc1` gave MBD2 inh -0.3, LEDGF integ inh 0.7, UHRF1 binding 0.0, Rin1-Abl PPI inh -0.9, proKLK7 act 43.4*, KLK7 act conf 34.5*, EDANS-DABCYL int 27.5* and EDANS interf >69.5.
`Cc1ccc(C(=O)Nc2ccc3nccnc3c2)cc1` gave MBD2 inh -2.5, LEDGF integ inh -0.8, UHRF1 binding -2.9, Rin1-Abl PPI inh -2.8, proKLK7 act 12.6*, KLK7 act conf 45.4*, EDANS-DABCYL int 38.1* and EDANS interf 9.19*.
For COc1cc(-c2ccc3oc(-c4ccsc4)c(C#CC4(O)CCCCC4)c3c2)cc(OC)c1OC the results were MBD2 inh -1.8, LEDGF integ inh -0.5, UHRF1 binding 7.8, Rin1-Abl PPI inh -1.6, proKLK7 act 12.8*, KLK7 act conf 9.9 and EDANS-DABCYL int 9.6*.
`O=[N+]([O-])c1cccc(NCCCN2CCC(C(O)(c3ccccc3)c3ccccc3)CC2)c1` gave MBD2 inh 4.0, LEDGF integ inh 0.1, UHRF1 binding -2.1 and proKLK7 act 1.2.
Cn1c(N2CCC(C(N)=O)CC2)nc2c1c(=O)n(Cc1ccc(Br)cc1)c(=O)n2C was read as MBD2 inh 2.5, LEDGF integ inh -0.1, UHRF1 binding -2.0, Neddylation inh inactive, Rin1-Abl PPI inh 0.8 and proKLK7 act -0.1.
Screening N#CCc1nn2c(-c3ccccc3)ccnc2c1C#N returned MBD2 inh 1.8, LEDGF integ inh -2.3, UHRF1 binding 0.7, Rin1-Abl PPI inh -2.5, proKLK7 act 14.9*, KLK7 act conf 8.3 and EDANS-DABCYL int 4.7*.
CCCC(=O)Oc1ccc2c(C)cc(=O)oc2c1 was read as MBD2 inh -0.1, LEDGF integ inh -3.0, UHRF1 binding 2.8, Rin1-Abl PPI inh -0.7, proKLK7 act 655.6*, KLK7 act conf 685.6* and EDANS-DABCYL int 706.4*.
For O=C(/C=C/c1ccco1)NC1CCCC1 the results were MBD2 inh 5.6, LEDGF integ inh 2.4, UHRF1 binding 7.0, Neddylation inh inactive, Rin1-Abl PPI inh 1.5 and proKLK7 act 0.0.
O=C(COc1ccc2ccc(=O)oc2c1)OCc1ccccc1 was read as MBD2 inh -3.2, LEDGF integ inh 0.6, UHRF1 binding 0.8, Neddylation inh inactive, Rin1-Abl PPI inh 6.4 and proKLK7 act 4.0.
C/C(=N\NC(=O)CC#N)c1cc2ccc(O)cc2oc1=O was read as MBD2 inh -11.6, LEDGF integ inh -0.3, UHRF1 binding -9.9, Rin1-Abl PPI inh -2.8, proKLK7 act 60.5*, KLK7 act conf 46.3* and EDANS-DABCYL int 43.1*.
`CCN(CC)CCNC(=O)c1cc2c(-c3cccc(OC)c3)nn(C)c2s1` gave MBD2 inh 6.0, LEDGF integ inh -1.5, UHRF1 binding 7.1, Rin1-Abl PPI inh -1.9, proKLK7 act 24.2*, KLK7 act conf 5.7 and EDANS-DABCYL int 6.9*.
CCc1c(C)c2ccc(O)c(CN3CCCC3)c2oc1=O was read as MBD2 inh -3.2, LEDGF integ inh 10.4, UHRF1 binding -2.6, Rin1-Abl PPI inh 1.6, proKLK7 act 38.2*, KLK7 act conf 58.7* and EDANS-DABCYL int 63.1*.
Clc1ccc2nc3ccccn3c2c1 was read as MBD2 inh 3.2, LEDGF integ inh -1.4, UHRF1 binding -4.5, Rin1-Abl PPI inh -5.7, proKLK7 act 22.4*, KLK7 act conf 41.1* and EDANS-DABCYL int 43.8*.
`Cc1ccccc1NS(=O)(=O)c1ccc(-c2ccc(=O)[nH]n2)o1` gave MBD2 inh -1.2, LEDGF integ inh 2.4, UHRF1 binding 0.0, Neddylation inh inactive, Rin1-Abl PPI inh -1.6 and proKLK7 act -0.7.
Screening Cc1c(C)c2cc(Cl)c(O)c(CN(C)C)c2oc1=O returned MBD2 inh -7.2, LEDGF integ inh -6.5, UHRF1 binding -3.4, Neddylation inh inactive, Rin1-Abl PPI inh -4.4, proKLK7 act 73.8*, KLK7 act conf 62.6* and EDANS-DABCYL int 65.3*.
`Cc1ccc(C2Nc3ccccc3C(=O)N2Cc2ccco2)cc1` (configuration not stated) gave MBD2 inh 1.0, LEDGF integ inh 3.7, UHRF1 binding 0.2, Rin1-Abl PPI inh -0.8, proKLK7 act 13.1*, KLK7 act conf -21.7 and EDANS-DABCYL int -19.0.
`COc1ccc(OC)c2sc(NC(=O)C3=COCCO3)nc12` gave MBD2 inh -4.8, LEDGF integ inh 5.0, UHRF1 binding 0.4, Rin1-Abl PPI inh -2.5, proKLK7 act 56.1*, KLK7 act conf 8.0 and EDANS-DABCYL int 2.3.
Cc1ccc(Cc2c(-c3ccccc3)nc3c(C)cc(Br)cn23)cc1 was read as MBD2 inh 3.7, LEDGF integ inh -0.8, UHRF1 binding 14.2, Neddylation inh inactive and proKLK7 act -0.6.
For CCOC(=O)CNc1c(-c2ccc(O)cc2)nc2ccccn12 the results were MBD2 inh 5.5, LEDGF integ inh -9.8, UHRF1 binding 15.6, Rin1-Abl PPI inh 3.4, proKLK7 act 20.1*, KLK7 act conf 27.3* and EDANS-DABCYL int 61.9*.
Cc1c(C)c2ccc(O)c(CN3CCN(C)CC3)c2oc1=O was read as MBD2 inh -3.7, LEDGF integ inh 4.3, UHRF1 binding 2.6, Rin1-Abl PPI inh 4.7, proKLK7 act 63.5*, KLK7 act conf 70.2* and EDANS-DABCYL int 65.5*.
